Assay [1] is described as follows: qHTS assay to identify small molecule antagonists of the thyroid receptor (TR) signaling pathway - cell viability counter screen (AID 743064). Also: nearly all actives have a fitted effect of over 50% in size. Also: potency is read from the fitted curve at half-maximal effect. The method in brief:
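Plate GH3.TRE-Luc cells; incubate 4 h at 37 °C; add compound, then T3 to 1 nM final; incubate 23.5 h; add CellTiter-Fluor; incubate 30 min at 37 °C, 5% CO2; read fluorescence.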
(In qHTS, concentration-response curves come from the screen itself.)

A short description of assay [2]: qHTS assay to identify small molecule antagonists of the thyroid receptor (TR) signaling pathway (AID 743065). Also: nearly all actives have a fitted effect of over 55% in size. Also: potency is read from the fitted curve at half-maximal effect. As to activity, negative = inhibition: series mostly up to about 70 µM. The method in brief:
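GH3.TRE-Luc rat pituitary cells (two TREs driving luciferase) were dosed with compound, then stimulated with 1 nM T3 (final) for 23.5 h at 37 C. ONE-Glo luminescence was the read-out, with CellTiter-Fluor fluorescence as the cytotoxicity counter-screen.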

The subject of assay [3] is thyroid hormone receptor (rat, GH3 cells). Put plainly: qHTS assay to identify small molecule agonists of the thyroid receptor (TR) signaling pathway (AID 743066; calls by dose curve).
A short description of assay [4]: qHTS assay to identify small molecule antagonists of the estrogen receptor alpha (ER-alpha) signaling pathway - cell viability counter screen (AID 743074; calls by dose curve;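 also: HEK293 cells carrying ER-alpha-UAS-bla reporter stimulated with 17beta-estradiol; nearly all actives have a fitted effect of over 45% in size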).
The nature of assay [5]: qHTS assay to identify small molecule antagonists of the estrogen receptor alpha (ER-alpha) signaling pathway using the BG1 cell line - cell viability counter screen (AID 743081).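 Also: compound given together with 17beta-estradiol as the ER stimulus; series mostly up to about 70 µM; nearly all actives have a fitted effect of over 45% in size.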
For another assay, the target named is Aromatase (Homo sapiens) (UniProt P11511). Put plainly: qHTS assay to identify aromatase inhibitors (AID 743083). Also: series mostly up to about 70 µM; nearly all actives have a fitted effect of over 55% in size.
Assay [6] can be described thus: qHTS assay to identify aromatase inhibitors - cell viability counter screen (AID 743084).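 Also: cells stimulated with testosterone during compound exposure; nearly all actives have a fitted effect of over 55% in size.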
For assay [7], the target named is Aryl hydrocarbon receptor (Homo sapiens) (UniProt P35869). Put plainly: qHTS assay to identify small molecule that activate the aryl hydrocarbon receptor (AhR) signaling pathway (AID 743085). Also: nearly all actives have a fitted effect of over 15% in size. Also: potency is read from the fitted curve at half-maximal effect.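 As to activation: HG2L7.5c1 human HepG2 liver cells with stably integrated DRE-driven firefly reporter; series mostly up to about 70 µM.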 The method in brief: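 Steps: seed HepG2-AhR-luc cells; allow 5 h at 37C; pin-transfer test compound or vehicle; incubate 24 h at 37C; add viability dye (30 min, 37C) and read fluorescence; add luciferase substrate (30 min, RT) and read luminescence.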

Assay [8] addresses Peroxisome proliferator-activated receptor gamma (Homo sapiens) (UniProt P37231). Nature of the assay: qHTS assay to identify small molecule antagonists of the peroxisome proliferator-activated receptor gamma (PPARg) signaling pathway (AID 743191; calls by dose curve; also: series mostly up to about 63 µM; nearly all actives have a fitted effect of over 30% in size). The method in brief:
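GeneBLAzer PPARg UAS-bla HEK293H cells, 5 h post-plating, exposed to compounds 17 h at 37C. LiveBLAzer B/G FRET substrate added for 1 h at room temperature; beta-lactamase reporter read by fluorescence intensity.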

Assay [9] is described as follows: qHTS assay to identify small molecule antagonists of the peroxisome proliferator-activated receptor gamma (PPARg) signaling pathway - cell viability counter screen (AID 743194). Also: nearly all actives have a fitted effect of over 55% in size. The method in brief:
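Cytotoxicity counter screen in PPARg-bla HEK293H cells, same wells as reporter assay. Compounds plus 50 nM rosiglitazone (final) for 17 h at 37 C, then viability read by CellTiter-Glo luminescence.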

Assay [10] in a line: qHTS assay for small molecule agonists of the antioxidant response element (ARE) signaling pathway (AID 743202; active = well fitted activation curve with a large enough effect in the signal ratio in the repeat runs, not every such curve was filed as active; the % refers to the signal ratio). The method in brief:
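HepG2 ARE-bla reporter line, 2,000 cells/well; 5 h preincubation 37 C/5% CO2; compound (DMSO) 16 h 37 C; B/G FRET substrate 2 h RT; fluorescence intensity.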

The nature of assay [11]: qHTS assay for small molecule agonists of the antioxidant response element (ARE) signaling pathway - cell viability counter screen (AID 743203; calls by dose curve; also: nearly all actives have a fitted effect of over 55% in size). The method in brief:
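Luminescence read-out (CellTiter-Glo, 30 min at room temperature) measured cell viability in the same wells as the ARE beta-lactamase reporter. HepG2 ARE-bla cells were treated with compounds for 16 hrs at 37C/5% CO2.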

Assay [12] is described as follows: qHTS assay for small molecule activators of the heat shock response signaling pathway - cell viability counter screen (AID 743209). Also: nearly all actives have a fitted effect of over 50% in size. The method in brief: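 HSE-bla HeLa; 1500 cells/well; overnight 37 C, 5% CO2; compound 5 h 37 C; LiveBLAzer B/G substrate 2.5 h RT; CellTiter-Glo 30 min RT; luminescence.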
Assay [13] can be described thus: qHTS assay for small molecule activators of the heat shock response signaling pathway (AID 743210; active = well fitted activation curve with a large enough effect in the signal ratio in the repeat runs, with a control signal flat, not every such curve was filed as active; the % refers to the signal ratio; also: series mostly up to about 63 µM). The method in brief: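 Beta-lactamase reporter read-out: FRET substrate fluorescence after 2.5 h at RT, following 5 h compound treatment at 37 C of HeLa cells carrying HSE-driven bla reporter; quantitative HTS format.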
Assay [14] can be described thus: qHTS assay to identify small molecule that activate the aryl hydrocarbon receptor (AhR) signaling pathway - cell viability counter screen (AID 743086).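 Also: HepG2 liver cells carrying the AhR DRE luciferase reporter; series mostly up to about 70 µM; nearly all actives have a fitted effect of over 45% in size.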 The method in brief: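 HepG2-AhR-luc (HG2L7.5c1) cells, 4000/well, treated 24 h at 37 C with compound; viability measured as CellTiter-Fluor fluorescence after 30 min in the same wells as the luciferase read.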
The target of assay [15] is Peroxisome proliferator-activated receptor gamma (Homo sapiens) (UniProt P37231). Put plainly: qHTS assay to identify small molecule agonists of the peroxisome proliferator-activated receptor gamma (PPARg) signaling pathway (AID 743094; active = well fitted activation curve with a large enough effect in the signal ratio in the repeat runs, not every such curve was filed as active; the % refers to the signal ratio). The method in brief: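 HEK293H PPARg-bla cells, 5 h settle at 37C/5% CO2; compound (DMSO) 17 h, 37C; B/G FRET substrate 1 h RT; fluorescence intensity read-out. qHTS format.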

Assay [16] deals with Estrogen receptor (Homo sapiens) (UniProt P03372). Put plainly: qHTS assay to identify small molecule agonists of the estrogen receptor alpha (ER-alpha) signaling pathway (AID 743075; calls by dose curve;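 also: HEK293 GripTite cells with ER-alpha and UAS-driven beta-lactamase reporter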).
For assay [17] the target is unchanged. Put plainly: qHTS assay to identify small molecule agonists of the estrogen receptor alpha (ER-alpha) signaling pathway using the BG1 cell line (AID 743079). Also: nearly all actives have a fitted effect of over 20% in size.
Assay [18] in a line: qHTS assay to identify small molecule antagonists of the estrogen receptor alpha (ER-alpha) signaling pathway using the BG1 cell line (AID 743080; calls by dose curve;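 also: BG1 cells stimulated with 17beta-estradiol alongside compound; series mostly up to about 70 µM; nearly all actives have a fitted effect of over 25% in size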). The method in brief: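 BG1-Luc-4E2 cells (endogenous full-length ER-alpha, 4xERE luciferase) hormone-starved 5 days in charcoal-stripped FBS, plated 4,000/well for 24 h, then compound plus 17beta-estradiol for 21.5 h at 37 C; ONE-Glo luminescence read.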

Assay [19] concerns the target Estrogen receptor (Homo sapiens) (UniProt P03372). Put plainly: qHTS assay to identify small molecule antagonists of the estrogen receptor alpha (ER-alpha) signaling pathway (AID 743069; active = well fitted curve in the direction sought with a large enough effect in the signal ratio in the repeat runs, not every such curve was filed as active; the % refers to the signal ratio). The method in brief:
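Beta-lactamase FRET fluorescence is read after 2 hr at room temperature with LiveBLAzer B/G substrate. Before that, ER-alpha-bla HEK293 cells sit 4 hr after plating, then receive compound plus 17beta-estradiol and incubate 18 hr at 37C.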

Inconclusive results are not listed. Values without a mark were called inactive. The source made the active and inactive calls. Unless noted, calls follow the shape of the dose curve; as a rule, active = well fitted curve in the direction sought with a large enough effect in the repeat runs; inconclusive = weak or mixed curves; inactive = no such curve, though single readings can be large; an effect the other way counts as inactive or inconclusive.
% is scaled to controls: 0 for no effect and ±100 for the full control effect.

Sequence of Estrogen receptor (Homo sapiens) (P03372 whole entry, looked up): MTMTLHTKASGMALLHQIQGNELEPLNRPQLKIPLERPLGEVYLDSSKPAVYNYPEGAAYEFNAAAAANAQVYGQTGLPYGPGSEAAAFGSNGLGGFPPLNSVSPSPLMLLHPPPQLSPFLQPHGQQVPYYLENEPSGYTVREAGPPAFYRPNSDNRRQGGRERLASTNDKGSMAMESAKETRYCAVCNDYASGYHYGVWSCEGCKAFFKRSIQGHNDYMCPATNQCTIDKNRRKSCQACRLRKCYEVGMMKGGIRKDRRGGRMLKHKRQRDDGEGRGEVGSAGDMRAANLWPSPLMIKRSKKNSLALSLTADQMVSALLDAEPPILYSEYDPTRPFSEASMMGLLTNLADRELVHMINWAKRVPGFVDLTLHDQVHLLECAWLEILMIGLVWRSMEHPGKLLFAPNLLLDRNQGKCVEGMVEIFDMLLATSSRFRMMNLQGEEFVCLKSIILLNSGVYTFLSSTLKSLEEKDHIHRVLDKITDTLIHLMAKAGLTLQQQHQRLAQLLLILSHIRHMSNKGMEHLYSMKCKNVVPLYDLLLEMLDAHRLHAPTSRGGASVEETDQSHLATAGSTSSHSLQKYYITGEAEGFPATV
Sequence of Aryl hydrocarbon receptor (Homo sapiens) (P35869 whole entry, looked up): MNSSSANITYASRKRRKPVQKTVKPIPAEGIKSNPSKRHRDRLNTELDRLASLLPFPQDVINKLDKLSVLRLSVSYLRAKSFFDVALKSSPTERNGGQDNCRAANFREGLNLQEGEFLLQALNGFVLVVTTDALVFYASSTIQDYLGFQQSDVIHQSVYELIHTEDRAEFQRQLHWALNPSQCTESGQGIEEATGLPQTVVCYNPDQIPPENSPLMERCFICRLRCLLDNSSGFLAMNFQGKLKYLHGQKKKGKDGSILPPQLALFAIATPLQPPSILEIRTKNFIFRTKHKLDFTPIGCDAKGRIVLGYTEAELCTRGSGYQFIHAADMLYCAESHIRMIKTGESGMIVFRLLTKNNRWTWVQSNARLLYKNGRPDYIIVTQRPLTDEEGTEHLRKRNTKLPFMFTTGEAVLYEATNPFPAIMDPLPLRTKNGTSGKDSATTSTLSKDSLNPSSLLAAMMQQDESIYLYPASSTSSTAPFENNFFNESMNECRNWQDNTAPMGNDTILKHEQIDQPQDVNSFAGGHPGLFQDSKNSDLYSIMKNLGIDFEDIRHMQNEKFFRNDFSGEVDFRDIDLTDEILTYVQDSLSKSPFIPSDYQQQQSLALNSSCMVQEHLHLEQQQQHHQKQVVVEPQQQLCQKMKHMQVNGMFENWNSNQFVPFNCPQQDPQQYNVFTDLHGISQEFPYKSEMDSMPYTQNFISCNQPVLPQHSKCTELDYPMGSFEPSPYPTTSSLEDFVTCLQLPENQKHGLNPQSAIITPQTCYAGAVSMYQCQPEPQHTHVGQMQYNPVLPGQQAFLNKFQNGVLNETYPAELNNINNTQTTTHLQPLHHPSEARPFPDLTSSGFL
Sequence of Peroxisome proliferator-activated receptor gamma (Homo sapiens) (P37231 whole entry, looked up): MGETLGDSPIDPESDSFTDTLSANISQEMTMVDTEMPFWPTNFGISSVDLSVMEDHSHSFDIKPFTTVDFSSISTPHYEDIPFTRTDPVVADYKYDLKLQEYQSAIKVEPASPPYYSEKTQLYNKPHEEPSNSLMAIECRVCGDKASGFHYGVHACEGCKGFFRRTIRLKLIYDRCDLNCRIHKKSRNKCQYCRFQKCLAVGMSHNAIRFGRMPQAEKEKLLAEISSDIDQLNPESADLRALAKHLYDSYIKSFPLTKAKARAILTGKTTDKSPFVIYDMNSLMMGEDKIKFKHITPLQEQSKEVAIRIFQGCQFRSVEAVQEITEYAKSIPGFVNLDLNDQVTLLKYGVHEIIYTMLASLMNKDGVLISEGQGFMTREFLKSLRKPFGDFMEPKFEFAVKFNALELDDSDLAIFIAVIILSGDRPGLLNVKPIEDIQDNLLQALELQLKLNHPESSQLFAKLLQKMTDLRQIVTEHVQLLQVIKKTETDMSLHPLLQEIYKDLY
Sequence of Aromatase (Homo sapiens) (P11511 whole entry, looked up): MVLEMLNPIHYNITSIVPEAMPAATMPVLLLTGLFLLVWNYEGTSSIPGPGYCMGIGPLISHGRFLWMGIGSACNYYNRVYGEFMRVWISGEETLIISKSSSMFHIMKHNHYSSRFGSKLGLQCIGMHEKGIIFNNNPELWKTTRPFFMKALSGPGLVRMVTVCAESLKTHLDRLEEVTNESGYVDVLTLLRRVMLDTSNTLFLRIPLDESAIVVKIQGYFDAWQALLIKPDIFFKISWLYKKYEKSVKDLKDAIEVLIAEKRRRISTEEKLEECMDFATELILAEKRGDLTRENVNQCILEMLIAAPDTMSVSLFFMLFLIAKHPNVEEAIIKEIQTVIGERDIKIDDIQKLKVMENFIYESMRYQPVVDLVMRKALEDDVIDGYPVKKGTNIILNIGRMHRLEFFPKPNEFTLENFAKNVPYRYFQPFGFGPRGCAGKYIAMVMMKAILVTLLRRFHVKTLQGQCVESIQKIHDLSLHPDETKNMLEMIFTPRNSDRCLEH

Turning to `COC(=O)c1ccc(C)cc1C1=NC(C)(C(C)C)C(=O)N1` (stereo unspecified), the Potency result (in [1]; in assay [2]; in assay [5]; with Aromatase (Homo sapiens); in [6]; in assay [7]) was “inactive” throughout. The Potency result in assay [8], in [10] and in assay [11] was “inactive” each time. In addition, the outcome in [3], in assay [4], in assay [9], in assay [12] and in assay [13] was inactive.
With `CCCCCCCCCCCCN(CCCCCCCCCCCC)CCCCCCCCCCCC`, the Potency entry (in assay [1]; in assay [2]; in assay [5]; in the assay with Aromatase (Homo sapiens); in assay [6]; in assay [7]) was “inactive” throughout. In addition, the Potency result in [14] and in assay [10] was “inactive” each time. For the same molecule, the molecule was classed as inactive in assay [3], in assay [4], in assay [15], in assay [12] and in assay [13].
For the molecule `C[C@H]1C[C@@H](O)CC(C)(C)C1`, the Potency entry (in assay [1]; in assay [2]; in [5]; in the assay with Aromatase (Homo sapiens); in assay [6]; in assay [7]) was “inactive” throughout. Further, the Potency entry in [14], in assay [10] and in [11] was “inactive” throughout. Also, the molecule was classed as inactive in assay [3], in assay [4], in [15], in assay [9] and in assay [12].
Turning to `Cn1c(N)c(N=O)c(=O)n(C)c1=O`, the Potency result (in assay [1]; in assay [2]; in [5]; in the assay with Aromatase (Homo sapiens); in [6]; in [14]) was “inactive” in each case. The Potency entry in assay [8], in assay [10] and in assay [11] was “inactive” in each case. For the same molecule, the molecule was called inactive in assay [3], in [4], in assay [9], in assay [12] and in [13]. The Potency in [7] was 25.1 µM (active).
Consider `CO[C@]12C[C@@H](COC(=O)c3cncc(Br)c3)CN(C)[C@@H]1Cc1cn(C)c3cccc2c13`, for which the Potency in assay [1] is 21.1 µM (active); in assay [2] it was 21.1 µM (active); in assay [7] it was 29.8 µM (active). In addition, the outcome in [3], in assay [4], in assay [9], in [12] and in [13] was inactive. For the same molecule, the Potency entry (in assay [5]; with Aromatase (Homo sapiens); in assay [6]; in assay [14]; in [10]; in [11]) was “inactive” each time.
Turning to `O=C(O)CNC(=O)c1ccc([N+](=O)[O-])cc1`, the Potency entry (in assay [1]; in assay [2]; in [5]; with Aromatase (Homo sapiens); in assay [6]; in assay [7]) was “inactive” in each case. The Potency entry in assay [14], in [10] and in [11] was “inactive” each time. The result in assay [3], in assay [4], in assay [15], in [12] and in assay [13] was inactive.
Consider `CCN1CCC[C@H]1CNC(=O)c1cc(S(N)(=O)=O)ccc1OC`, for which the Potency entry (in assay [1]; in [2]; in assay [5]; with Aromatase (Homo sapiens); in [6]; in [7]) was “inactive” in each case. In addition, the Potency result in [14], in [8] and in assay [10] was “inactive” in each case. The result in [3], in assay [4], in assay [15], in assay [9], in assay [12] and in assay [13] was inactive.
Turning to `CCCN1CCCC[C@H]1C(=O)Nc1c(C)cccc1C`, the Potency entry (in [1]; in [2]; in assay [5]; with Aromatase (Homo sapiens); in [6]; in assay [7]) was “inactive” in each case. Besides, the Potency result in [14], in [10] and in [11] was “inactive” each time. The outcome in assay [3], in [4], in [15], in [9], in [12] and in assay [13] was inactive.
Consider `CCc1ccc(O)c(OC)c1`, for which the Potency entry (in assay [1]; in assay [2]; in assay [5]; with Aromatase (Homo sapiens); in [6]; in assay [7]) was “inactive” throughout. The Potency result in assay [14], in [8], in [10] and in assay [11] was “inactive” each time. Further, the molecule was classed as inactive in [3], in assay [4], in assay [15], in assay [9], in assay [12] and in [13].
For the molecule `C1OCOCO1`, the Potency result (in [1]; in assay [2]; in assay [5]; with Aromatase (Homo sapiens); in assay [6]; in assay [7]) was “inactive” in each case. For the same molecule, the Potency entry in assay [14] and in assay [11] was “inactive” throughout. In addition, the call in assay [3], in [4], in assay [15], in [9], in [12] and in assay [13] was inactive.
Regarding `N#Cc1ccc(C2CCCc3cncn32)cc1` (stereo unspecified), the Potency entry in [1], in assay [16], in assay [17], in assay [5], in assay [6] and in assay [7] was “inactive” each time. In addition, the Potency entry in assay [14] and in assay [11] was “inactive” in each case. Besides, the molecule was classed as inactive in assay [18], in assay [15], in assay [9], in [12] and in assay [13].
As for `NC(=O)c1cn(Cc2c(F)cccc2F)nn1`, the Potency result in assay [1], in assay [2], in assay [5], in [14], in assay [10] and in assay [11] was “inactive” throughout. Further, the outcome in assay [3], in assay [4], in assay [9], in assay [12] and in [13] was inactive.
For `CCC(C)S` (stereo unspecified), in assay [1], the activity change, negative = cytotoxic is 23.6% [at 3.79 µM]. Also, the activity, negative = inhibition in assay [2] was 10.9% [at 3.79 µM]; with Aromatase (Homo sapiens), 7.68% [at 3.79 µM]. Moreover, the results for the activation in [3], in assay [7] and in [10] were 1.37% [at 3.63 µM], 2.05% [at 3.79 µM] and 1.05% [at 3.74 µM], respectively. The activity change, negative = cytotoxicity in assay [5] is 11% [at 3.79 µM]; in [6] it was -1.89% [at 3.79 µM]; in assay [12], -3.21% [at 2.7 µM]. The viability change, negative = cytotoxic in assay [14] was -4.09% [at 3.79 µM]; in assay [11] it was 9.9% [at 3.74 µM]. In addition, the ratio activity, negative = inhibition in assay [8] is 25.6% [at 2.7 µM].
As to `CCCCNC(=O)NCCCC`, the Potency result (in assay [1]; in assay [16]; in assay [17]; in [5]; with Aromatase (Homo sapiens); in assay [6]) was “inactive” each time. For the same molecule, the Potency result in assay [7], in assay [14] and in [11] was “inactive” throughout. Besides, the molecule was classed as inactive in assay [19], in assay [4], in [18], in assay [15], in [9] and in assay [12]. In addition, the outcome in assay [13] was inactive.
